mHTT-CaM PPI inh: mutant huntingtin-calmodulin interaction inhibitors – biochemical, AlphaScreen, primary screen; inhibition, % at 15 µM; AID 1671202, 2021; AlphaScreen His-mHTT/GST-CaM binding, luminescence; 190,000 tested, 3.6% active; P42858;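 also: 0% = both proteins with DMSO and 100% = one protein alone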
Pf apPOL block: Pf-apPOL inhibitors, biochemical, fluorescence; Recombinant Pf-apPOL, molecular beacon fluorescence, 1.5 h; AID 1794808, 2022; inhibition, % at 10 µM; 210,000 tested, 0.25% active
* = called active by the depositor; i = inactive; nt = no result shown; ! = not confirmed by another sample. A selection: hits, their analogues and other compounds. The true share with any hit is near 3.5%. Rule as the data show it: active = inhibition above about 50%; inactive = the rest.

SMILES	mHTT-CaM PPI inh	Pf apPOL block
COc1ccccc1NC(=O)C1CC(=O)N(CCc2c[nH]c3ccc(Cl)cc23)C1 (stereo unspecified)	40.8	0.3
O=C(NCC(c1cccs1)S(=O)(=O)c1ccccc1)Oc1ccccc1 (stereo unspecified)	1.7	1.6
Cc1ccc(Nc2c(C(=O)NCc3ccc(F)cc3)cnc3c2c(C)nn3C)cc1	94.2*	-4.2
CSc1ccc(N2CC(c3nnc(NC(=O)c4cccc(Cl)c4)o3)CC2=O)cc1 (stereo unspecified)	53.3*	-1.1
O=C(c1ccc2nc(-c3ccco3)c(-c3ccco3)nc2c1)N(CCO)c1ccccc1	66.8*	1.9
Cc1ccccc1C(=O)Nc1cccc(NC(=O)Cc2ccc(Cl)cc2)c1	18.2	-4.3
NC(N)=NC(N)=Nc1cc(-c2cccs2)[nH]n1	nt	1.7
COc1ccc(C(=O)C2Oc3ccccc3C3CC(c4ccccc4)=NN23)cc1 (stereo unspecified)	8.0	-2.9
COCC(C)NC(=O)c1cn(C(C)C)cc2c(=O)[nH]nc1-2 (stereo unspecified)	-11.9	-3.4
Cc1cc(I)ccc1NC(=O)c1ccccc1Cl	-10.8	-3.4
COc1ccccc1CC(=O)NCCCc1ccccc1	-1.0	-9.5
CSc1nc(-c2ccccc2)cc(-c2ccco2)c1C#N	-16.0	3.0
CCCCC[C@@H](C)N1C[C@H](COCc2ccccc2)Oc2cc(N3CCC[C@H]3C(N)=O)ccc2S1(=O)=O	21.9	-4.7
Cc1ccccc1-c1ccc2oc(C3CCCN3S(C)(=O)=O)nc2c1 (stereo unspecified)	89.6*	-3.5
Brc1ccc2c(c1)C1CC(c3cccs3)=NN1C1(CCCC1)O2 (stereo unspecified)	72.0*	-3.1
COc1ccc([C@H]2C=C3CNS(=O)(=O)[C@H]3C[C@H]2OC(=O)c2cccs2)cc1	11.9	-6.7
O=C(Nc1nccs1)c1ccc2nc(-c3ccco3)c(-c3ccco3)nc2c1	93.1*	1.5
O=C1OC(c2ccc(Cl)cc2Cl)=N/C1=C\c1ccco1	4.0	-9.8
CCn1cc2c3c(cccc31)CN(C(=O)c1ccc(OC)c(F)c1)CC2	52.2*	-4.8
CCN(CCNC(=O)c1ccc2[nH]c3c(c2c1)CN(C(C)=O)CC3)c1ccccc1	67.6*	-3.9
O=C(/C=C1\Sc2ccccc2N(Cc2ccc(F)cc2)C1=O)NC1CC1	8.0	-18.2
Cc1nnsc1C(=O)N1CCN(Cc2nc3ccccc3[nH]2)CC1	-14.9	-6.1
Cc1ccc(N2C(=O)CSC2c2ccc3c(c2)OCO3)cc1 (stereo unspecified)	1.0	-2.0
Cn1c(CNC(=O)C2CCC2)nc2c1CN(C(=O)Cc1cccc(F)c1)CC2	5.3	-2.8
N#Cc1c(-c2ccco2)cc(-c2ccco2)[nH]c1=O	nt	92.7*
SMILES	mHTT-CaM PPI inh	Pf apPOL block
O=C1CC(c2ccccc2)CC2=C1C(c1cccc(C(F)(F)F)c1)Nc1ccccc1N2 (stereo unspecified)	61.0*	-15.8
N#Cc1cc2c(N)c(C(=O)c3ccc(Cl)cc3)sc2nc1N	11.0	-10.7
CCNC(=O)C1CCc2sc(C(=O)N(CC)CC)cc2C1 (stereo unspecified)	-4.1	0.8
COCc1cc(=O)n(CC(=O)Nc2ccc(OC)c(F)c2)c(N)n1	-3.2	-2.9
Cc1ccc(CSc2nc3[nH]ncc3c(=O)n2-c2cccc(Cl)c2)cc1	38.0	-11.6
N=C1NC(=O)/C(=C/c2ccc(Cl)cc2Cl)S1	7.0	55.7*
Oc1ccccc1CN1CCCCC1	-2.2	-3.8
CCC(=O)N(C)CC(=O)N1N=C(c2ccc(F)cc2)CC1c1ccc(F)cc1 (stereo unspecified)	66.1*	0.0
COc1ccc(CNC(=O)CCC2N=C3c4ccccc4N=C(SCC#N)N3C2=O)cc1 (stereo unspecified)	6.0	-3.9
Cc1nc2c(C(=O)NCc3ccccc3Cl)c[nH]n2c(=O)c1Cl	13.0	-13.3
Cc1nc(CNC(=O)C2CCN(C(=O)NCc3ccccc3)CC2)cs1	-9.0	2.6
O=C(c1cccc(F)c1)N1CCC(n2c(-c3ccco3)nc3cccnc32)C1 (stereo unspecified)	32.7	-4.8
O=C1N/C(=C/c2ccc(N3CCCC3)cc2)C(=O)N1Cc1ccc([N+](=O)[O-])cc1	16.0	3.3
Cc1cc2ccccc2n1CCNC(=O)COc1ccc(Cl)cc1Cl	-2.0	-5.5
COc1ccccc1-c1nnc(NC(=O)c2ccc3c(c2)CCCC3)o1	-2.3	-6.1
Cc1cccc(CNC(=O)c2nn(C)c3c2CN(C(=O)CC(C)C)CC3)c1	48.9	-4.0
CCN1CCN(S(=O)(=O)c2cc(Br)c(Br)s2)CC1	-8.0	-3.1
O=C(NC1CC1)c1csc(COc2ccc(Cl)cc2)n1	-3.2	-9.9
COC(=O)[C@@H]1N2C(=O)[C@@H](NC(=O)C(C)Oc3ccccc3)[C@H]2SC1(C)C (stereo partly specified)	66.4*	-6.7
Cc1ccc(S(=O)(=O)Nc2ccccc2-c2ccccc2)cc1	-28.8	-52.3
COCCN=C1Nc2ccccc2NC12CCCN(C(=O)c1ccc(C)nc1)C2 (stereo unspecified)	2.5	-5.1
CCc1cc2c(=O)c(-c3nc4ccccc4n3C)c(C(C)(C)C)oc2cc1O	-5.7	2.6
O=[N+]([O-])c1cc(NC2OCC(O)C(O)C2O)cc(Oc2ccc(F)cc2)c1 (stereo unspecified)	17.0	9.5
O=c1[nH]c(-c2ccc(F)cc2)cn1-c1ccc(Br)cc1	6.0	0.4
O=C(Cc1ccc(Cl)cc1)NCc1cccnc1	-1.8	9.8
SMILES	mHTT-CaM PPI inh	Pf apPOL block
Cc1ccc(F)cc1S(=O)(=O)N1CCCC(C)(C(=O)NCc2ccc(F)cc2)C1 (stereo unspecified)	7.9	-6.2
O=C1C(=Cc2ccc(F)cc2)Oc2cc(O)ccc21	-7.8	-1.8
Fc1ccc(C=Nc2ccc3cc4ccc(N=Cc5ccc(F)cc5)cc4nc3c2)cc1	2.5	nt
OC1(CC#CCN2CCOCC2)c2ccccc2-c2ccccc21	3.8	5.1
N#C/C(=C\c1ccc(O)cc1O)c1nc2ccccc2[nH]1	72.3*	-0.1
Cc1ccccc1CC(=O)N1CCCN(c2cc(-c3ccccc3)[nH]n2)CC1	60.9*	-7.6
Cc1ccsc1C(=O)N1CCCC(c2nc(CCNC(=O)C3CC3)cs2)C1 (stereo unspecified)	-1.5	0.4
O=C1OC(c2ccc([N+](=O)[O-])cc2)=N/C1=C\c1ccccc1I	-1.0	3.5
O=[N+]([O-])c1ccc(Cl)cc1Sc1nc2ccccc2[nH]1	-3.0	-6.1
CSC1=NSC2=NC(=O)/C(=C\c3ccc([N+](=O)[O-])o3)C(=N)N12	100.0*	0.5
Cc1oc(C)c2c(=O)cc(-c3ccc4c(c3)OCO4)cc(O)c12	52.6*	5.5
COc1ccc(C2=NN3C(C2)c2cccc(OC)c2OC3(C)C)cc1 (stereo unspecified)	51.0*	-17.5
Cc1ccc(N2C(=O)CSC2c2ccc([N+](=O)[O-])cc2)cc1 (stereo unspecified)	8.0	-0.5
Cc1c(C(=O)O)sc2ncn(CC(=O)Nc3cccc(C(F)(F)F)c3)c(=O)c12	3.0	-1.3
CSc1nc2c(c(=O)[nH]1)C(c1ccc(Cl)cc1)c1c(nc(SC)[nH]c1=O)O2	1.1	-0.3
Cc1ccc2c(c1C)NC(c1ccc([N+](=O)[O-])cc1)C1CC=CC21 (stereo unspecified)	62.0*	0.2
CC1(C)Nc2sc3c(c2-c2nnnn21)CCCC3	55.6*	nt
Cc1ccc2[nH]c3c(cc(NCCCO)c4c(=O)c5ccccc5c(=O)c43)oc2c1	60.0*	-5.7
